The text below walks through data of the supplement of paper PMC11001985.

Sequence of UniProt Q15149 (Q15149 whole entry): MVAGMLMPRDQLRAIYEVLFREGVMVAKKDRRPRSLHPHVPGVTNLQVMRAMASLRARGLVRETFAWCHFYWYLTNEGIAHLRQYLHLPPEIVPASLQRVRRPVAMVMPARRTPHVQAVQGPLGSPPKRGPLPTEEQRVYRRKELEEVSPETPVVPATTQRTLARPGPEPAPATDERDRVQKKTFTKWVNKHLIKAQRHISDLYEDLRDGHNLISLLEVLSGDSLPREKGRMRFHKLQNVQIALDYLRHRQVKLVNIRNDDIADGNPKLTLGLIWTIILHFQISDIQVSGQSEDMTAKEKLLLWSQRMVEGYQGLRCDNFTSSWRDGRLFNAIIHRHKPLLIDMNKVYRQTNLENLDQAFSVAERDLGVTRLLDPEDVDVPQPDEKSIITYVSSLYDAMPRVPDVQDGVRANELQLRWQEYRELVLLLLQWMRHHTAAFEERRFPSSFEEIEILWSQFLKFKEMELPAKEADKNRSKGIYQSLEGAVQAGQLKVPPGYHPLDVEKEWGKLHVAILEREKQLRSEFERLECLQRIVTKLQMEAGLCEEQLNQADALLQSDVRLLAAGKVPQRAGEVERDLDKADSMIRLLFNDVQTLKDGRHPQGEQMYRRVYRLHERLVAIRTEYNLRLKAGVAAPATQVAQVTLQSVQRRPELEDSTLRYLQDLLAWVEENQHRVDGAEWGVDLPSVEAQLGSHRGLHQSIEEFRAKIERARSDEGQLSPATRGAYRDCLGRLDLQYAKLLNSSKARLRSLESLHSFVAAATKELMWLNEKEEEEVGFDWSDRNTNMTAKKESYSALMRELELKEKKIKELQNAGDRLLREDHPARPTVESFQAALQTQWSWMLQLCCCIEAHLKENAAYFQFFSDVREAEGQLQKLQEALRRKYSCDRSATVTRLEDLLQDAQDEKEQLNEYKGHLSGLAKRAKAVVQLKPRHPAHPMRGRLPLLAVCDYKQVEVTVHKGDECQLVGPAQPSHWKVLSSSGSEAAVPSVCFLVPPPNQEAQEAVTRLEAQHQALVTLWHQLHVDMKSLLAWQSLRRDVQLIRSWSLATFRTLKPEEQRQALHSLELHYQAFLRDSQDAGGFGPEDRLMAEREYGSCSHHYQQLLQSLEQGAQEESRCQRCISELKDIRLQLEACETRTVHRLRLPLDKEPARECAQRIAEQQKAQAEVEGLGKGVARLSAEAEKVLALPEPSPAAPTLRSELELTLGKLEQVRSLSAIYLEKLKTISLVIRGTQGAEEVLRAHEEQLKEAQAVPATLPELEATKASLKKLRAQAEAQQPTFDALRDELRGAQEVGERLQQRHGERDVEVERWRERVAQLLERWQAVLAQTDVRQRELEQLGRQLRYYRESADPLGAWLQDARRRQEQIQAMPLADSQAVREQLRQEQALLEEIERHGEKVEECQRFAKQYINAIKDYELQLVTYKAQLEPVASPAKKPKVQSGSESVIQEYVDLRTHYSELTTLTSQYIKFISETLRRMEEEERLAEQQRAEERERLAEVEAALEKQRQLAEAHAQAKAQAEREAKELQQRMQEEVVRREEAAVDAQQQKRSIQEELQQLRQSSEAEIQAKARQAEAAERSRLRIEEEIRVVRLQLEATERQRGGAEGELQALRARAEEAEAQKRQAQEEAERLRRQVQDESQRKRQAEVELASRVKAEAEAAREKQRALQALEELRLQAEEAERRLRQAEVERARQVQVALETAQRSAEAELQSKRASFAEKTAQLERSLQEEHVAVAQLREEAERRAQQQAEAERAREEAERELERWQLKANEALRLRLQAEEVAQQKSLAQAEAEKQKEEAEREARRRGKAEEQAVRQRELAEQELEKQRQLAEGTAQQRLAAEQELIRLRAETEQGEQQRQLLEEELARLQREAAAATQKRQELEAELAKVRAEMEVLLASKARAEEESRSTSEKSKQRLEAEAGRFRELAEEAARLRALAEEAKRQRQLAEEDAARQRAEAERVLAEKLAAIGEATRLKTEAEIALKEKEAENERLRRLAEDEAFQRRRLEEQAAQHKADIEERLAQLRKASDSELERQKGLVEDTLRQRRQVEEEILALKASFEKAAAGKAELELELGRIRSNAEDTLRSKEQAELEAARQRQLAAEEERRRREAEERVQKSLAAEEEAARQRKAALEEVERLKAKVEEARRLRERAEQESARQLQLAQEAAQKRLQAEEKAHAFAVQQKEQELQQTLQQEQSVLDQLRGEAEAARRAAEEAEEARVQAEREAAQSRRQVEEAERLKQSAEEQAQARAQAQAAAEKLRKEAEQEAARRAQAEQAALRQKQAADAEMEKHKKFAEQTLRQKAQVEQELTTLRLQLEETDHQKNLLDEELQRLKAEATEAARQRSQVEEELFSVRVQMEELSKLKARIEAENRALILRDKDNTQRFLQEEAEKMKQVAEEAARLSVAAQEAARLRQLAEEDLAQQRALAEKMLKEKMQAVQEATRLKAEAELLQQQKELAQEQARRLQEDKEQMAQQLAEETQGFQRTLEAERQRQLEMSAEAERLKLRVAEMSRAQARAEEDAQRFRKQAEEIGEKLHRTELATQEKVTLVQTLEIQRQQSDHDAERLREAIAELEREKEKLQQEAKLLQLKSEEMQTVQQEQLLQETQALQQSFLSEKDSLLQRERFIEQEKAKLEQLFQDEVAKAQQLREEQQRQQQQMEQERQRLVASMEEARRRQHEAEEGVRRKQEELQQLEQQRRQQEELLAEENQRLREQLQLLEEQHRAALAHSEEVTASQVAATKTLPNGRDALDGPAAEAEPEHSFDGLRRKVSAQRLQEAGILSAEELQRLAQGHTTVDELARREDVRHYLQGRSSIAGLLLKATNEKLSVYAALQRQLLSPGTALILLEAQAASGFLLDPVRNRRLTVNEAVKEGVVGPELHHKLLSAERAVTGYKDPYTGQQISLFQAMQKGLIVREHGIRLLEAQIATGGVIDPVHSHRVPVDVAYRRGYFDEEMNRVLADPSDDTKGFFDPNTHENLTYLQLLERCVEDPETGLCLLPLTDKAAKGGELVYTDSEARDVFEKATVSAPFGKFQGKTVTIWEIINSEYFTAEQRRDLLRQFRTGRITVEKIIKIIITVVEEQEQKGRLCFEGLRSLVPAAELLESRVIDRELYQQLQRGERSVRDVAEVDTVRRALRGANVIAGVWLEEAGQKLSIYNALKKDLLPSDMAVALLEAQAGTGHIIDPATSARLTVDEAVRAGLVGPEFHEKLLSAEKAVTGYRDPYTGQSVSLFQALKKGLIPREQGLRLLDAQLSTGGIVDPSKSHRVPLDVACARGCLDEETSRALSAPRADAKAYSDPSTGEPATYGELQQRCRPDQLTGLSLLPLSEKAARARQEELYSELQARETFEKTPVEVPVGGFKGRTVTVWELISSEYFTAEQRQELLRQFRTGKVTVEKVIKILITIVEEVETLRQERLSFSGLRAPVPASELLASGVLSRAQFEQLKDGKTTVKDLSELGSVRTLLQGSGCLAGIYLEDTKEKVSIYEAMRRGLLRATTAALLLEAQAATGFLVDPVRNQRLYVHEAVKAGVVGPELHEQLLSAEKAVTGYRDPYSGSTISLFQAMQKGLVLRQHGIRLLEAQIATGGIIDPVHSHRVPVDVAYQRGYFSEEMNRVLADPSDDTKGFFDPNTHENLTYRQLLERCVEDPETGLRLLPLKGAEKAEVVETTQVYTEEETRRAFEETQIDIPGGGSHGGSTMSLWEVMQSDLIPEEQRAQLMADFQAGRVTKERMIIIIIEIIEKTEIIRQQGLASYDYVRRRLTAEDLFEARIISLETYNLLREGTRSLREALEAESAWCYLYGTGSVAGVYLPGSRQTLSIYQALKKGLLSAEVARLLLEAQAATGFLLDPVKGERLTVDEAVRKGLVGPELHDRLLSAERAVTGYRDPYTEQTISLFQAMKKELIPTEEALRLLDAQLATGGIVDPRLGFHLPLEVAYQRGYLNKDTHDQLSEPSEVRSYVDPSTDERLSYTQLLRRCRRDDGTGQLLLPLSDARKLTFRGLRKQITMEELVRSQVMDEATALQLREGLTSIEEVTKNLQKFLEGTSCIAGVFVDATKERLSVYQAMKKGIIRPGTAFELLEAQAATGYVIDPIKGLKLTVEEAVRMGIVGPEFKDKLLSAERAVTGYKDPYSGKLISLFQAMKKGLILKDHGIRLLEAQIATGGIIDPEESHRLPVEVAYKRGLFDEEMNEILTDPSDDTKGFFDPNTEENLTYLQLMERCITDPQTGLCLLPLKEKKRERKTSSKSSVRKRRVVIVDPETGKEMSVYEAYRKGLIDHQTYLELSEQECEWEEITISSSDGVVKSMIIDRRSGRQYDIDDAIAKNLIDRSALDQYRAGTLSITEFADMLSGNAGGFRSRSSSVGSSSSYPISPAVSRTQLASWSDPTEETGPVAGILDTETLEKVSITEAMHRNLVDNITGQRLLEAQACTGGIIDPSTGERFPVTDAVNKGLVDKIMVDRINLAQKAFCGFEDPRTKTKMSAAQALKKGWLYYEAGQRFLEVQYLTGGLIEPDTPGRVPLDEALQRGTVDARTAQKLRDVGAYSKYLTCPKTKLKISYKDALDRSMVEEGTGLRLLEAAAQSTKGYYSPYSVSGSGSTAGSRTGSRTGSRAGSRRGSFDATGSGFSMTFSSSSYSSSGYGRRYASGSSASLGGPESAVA
Sequence of UniProt P62937 (P62937 whole entry, looked up): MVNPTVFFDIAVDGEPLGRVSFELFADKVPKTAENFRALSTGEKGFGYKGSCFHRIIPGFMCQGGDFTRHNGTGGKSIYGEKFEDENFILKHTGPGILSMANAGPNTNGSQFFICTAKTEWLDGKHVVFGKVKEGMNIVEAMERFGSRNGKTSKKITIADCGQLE
Sequence of UniProt Q9UII2 (Q9UII2 whole entry): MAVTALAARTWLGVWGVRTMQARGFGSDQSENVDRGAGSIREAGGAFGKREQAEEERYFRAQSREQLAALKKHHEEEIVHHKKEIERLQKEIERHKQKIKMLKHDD
Sequence of UniProt Q9BV40 (Q9BV40 whole entry): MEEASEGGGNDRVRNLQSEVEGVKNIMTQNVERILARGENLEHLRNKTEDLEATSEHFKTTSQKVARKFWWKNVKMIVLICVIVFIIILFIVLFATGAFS

Compound in the test: C#CCNC(=O)CCSSCCC(=O)NCCc1ccc(C=O)c(C=O)c1
The experiment in a line: lysine labeling ratio R10:1 (500 µM / 50 µM probe), SILAC-ABPP in living cells; higher = lower intrinsic lysine reactivity toward the probe, active = 2 or less. The settings on record: HeLa; probe concentrations 500 vs 50 µM. In outline:
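Living SILAC light and heavy HeLa cells in PBS at room temperature were treated with an alkyne-tagged, disulfide-linked lysine probe at 50 µM or 500 µM, with forward and reverse label swaps. The mixed lysates were clicked to biotin-azide, digested with trypsin, captured on neutravidin, released with DTT, alkylated and run by LC-MS/MS on a TIMS-TOF Pro. R for each lysine is the filtered median high-probe/low-probe MS1 peptide ratio, taken again as the median over forward and reverse replicates. Any value above 20 is set to 20.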
In the case of UniProt Q99623 (lysine site: K216), the “lysine labeling ratio R10:1” value was 2.79 (inactive).
Under “EGFR (lysine site: K538) (UniProt P00533)” stands 5.46 (inactive).
Take “NRP1 (lysine site: K504) (UniProt O14786)”: the “lysine labeling ratio R10:1” value was 6.03 (inactive).
In the case of “SPTAN1 (lysine site: K30) (UniProt Q13813)” it was 5.74 (inactive).
In the case of “ACIN1 (lysine site: K81) (UniProt Q9UKV3)” it was 3.67 (inactive); in that of “NOTCH1 (lysine site: K185) (UniProt P46531)”, 1.8 (active).
Under “PRCP (lysine site: K228) (UniProt P42785)” stands 2.59 (inactive).
Regarding “NOTCH2 (lysine site: K1058) (UniProt Q04721)”, the “lysine labeling ratio R10:1” value is 1.5 (active).
In the case of UniProt Q9UII2 (lysine site: K90) it was 6.67 (inactive); in that of “FAT4 (lysine site: K2566) (UniProt Q6V0I7)”, 2.59 (inactive).
In the case of “LGALS1 (lysine site: K130) (UniProt P09382)” it was 2.14 (inactive); in that of UniProt P63000 (lysine site: K153), 2.29 (inactive).
For “TCP1 (lysine site: K272) (UniProt P17987)”, the “lysine labeling ratio R10:1” value is 2.44 (inactive).
In the case of “LAMB1 (lysine site: K1778) (UniProt P07942)” it was 1.01 (active).
On to “FLNA (lysine site: K837) (UniProt P21333)”, for which the “lysine labeling ratio R10:1” value was 4.31 (inactive).
Under “IGF1R (lysine site: K502) (UniProt P08069)” stands 2.64 (inactive); under “HNRNPC (lysine site: K94) (UniProt P07910)”, 3.25 (inactive).
In the case of “XRCC6 (lysine site: K238) (UniProt P12956)” it was 0.959 (active); in that of “SLC39A6 (lysine site: K143) (UniProt Q13433)”, 4.18 (inactive).
Under “STOML2 (lysine site: K145) (UniProt Q9UJZ1)” stands 3.01 (inactive); under UniProt P25705 (lysine site: K175), 2.16 (inactive); under “L1CAM (lysine site: K62) (UniProt P32004)”, 2.25 (inactive).
Take UniProt P61513 (lysine site: K13): the “lysine labeling ratio R10:1” value was 1.64 (active).
Under UniProt Q9NRD8 (lysine site: K530) stands 6.54 (inactive); under “DYNC1H1 (lysine site: K2286) (UniProt Q14204)”, 1.93 (active); under “ARHGAP17 (lysine site: K9) (UniProt Q68EM7)”, 1.92 (active).
In the case of “ACSL3 (lysine site: K706) (UniProt O95573)” it was 3.43 (inactive); in that of “SLC4A2 (lysine site: K893) (UniProt P04920)”, 3.14 (inactive); in that of “F11R (lysine site: K63) (UniProt Q9Y624)”, 2.75 (inactive).
With “RPL35A (lysine site: K73) (UniProt P18077)”, the “lysine labeling ratio R10:1” value was 3.82 (inactive).
Under “SLC9A6 (lysine site: K61) (UniProt Q92581)” stands 4.56 (inactive); under “PPP2CA (lysine site: K41) (UniProt P67775)”, 1.68 (active).
Under UniProt P16144 (lysine site: K46) stands 10.1 (inactive); under “ITGB1 (lysine site: K72) (UniProt P05556)”, 1.91 (active).
In the case of UniProt Q15149 (lysine site: K1659), the “lysine labeling ratio R10:1” value is 6.06 (inactive).
Take “TIMM8B (lysine site: K80) (UniProt Q9Y5J9)”: the “lysine labeling ratio R10:1” value is 1.18 (active).
Under UniProt Q15149 (lysine site: K1896) stands 5.17 (inactive).
In the case of “VAMP8 (lysine site: K64) (UniProt Q9BV40)” it was 2.52 (inactive); in that of “PPIA (lysine site: K155) (UniProt P62937)”, 2.47 (inactive).
In the case of “FLNA (lysine site: K1491) (UniProt P21333)” it was 2.1 (inactive).
